Assay results taken from PubChem BioAssay (NCATS).
Results filed as inconclusive are left out. Values without a mark were called inactive. Active and inactive are the calls of the source. The call rests on the fitted dose curve; in most records, active means well fitted curve in the direction sought with a large enough effect; inconclusive means small, poorly fitted or top-dose-only effect, or another doubt; inactive means no such curve, though single readings can be large; an effect the other way counts as inactive or inconclusive.

Assays:
[1] = Quantitative High-Throughput drug screen in 47 multiple myeloma cell lines against the NCATS MIPE library collection: KMS12PE_JCRB cell viability assay (AID 1918972); further: nearly all actives have a fitted effect of over 30% in size; further: potency means the concentration at half of the fitted maximal effect
How it was run: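 CellTiter-Glo luminescence (ATP) after 48 h compound exposure, 37C/5% CO2; 500 cells/well; MIPE 4.0 approved/investigational drugs pinned in; DMSO = 100%, media only = 0% viability.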

[2] = Quantitative High-Throughput drug screen in 47 multiple myeloma cell lines against the NCATS MIPE library collection: KMS20_JCRB cell viability assay (AID 1918973); further: nearly all actives have a fitted effect of over 45% in size; further: potency means the concentration at half of the fitted maximal effect
How it was run: (§1)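 We plated 500 myeloma cells per well, pinned in MIPE 4.0 compounds, and incubated for 48 hours at 37C. ATP was then quantified with CellTiter-Glo, with DMSO and media-only wells defining 100% and 0%.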

[3] = Quantitative High-Throughput drug screen in 47 multiple myeloma cell lines against the NCATS MIPE library collection: KMS26_JCRB cell viability assay (AID 1918975); further: nearly all actives have a fitted effect of over 45% in size; further: potency means the concentration at half of the fitted maximal effect
How it was run: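 Luminescent ATP measurement with CellTiter-Glo gives viability, scaled between DMSO-only wells (100%) and media-only wells (0%). Cells, 500 per well, faced library compounds for 48 hours at 37C.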

[4] = Quantitative High-Throughput drug screen in 47 multiple myeloma cell lines against the NCATS MIPE library collection: MMM1_PLB cell viability assay (AID 1918976); further: nearly all actives have a fitted effect of over 35% in size; further: potency means the concentration at half of the fitted maximal effect
How it was run: (§2)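 500 cells/well; MIPE 4.0 drugs pin-transferred; 48 h, 37C, 5% CO2. CellTiter-Glo, 5 min RT, luminescence. Controls: DMSO 100%, media 0%.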

[5] = Quantitative High-Throughput drug screen in 47 multiple myeloma cell lines against the NCATS MIPE library collection: OCIMY1_PLB cell viability assay (AID 1918979); further: nearly all actives have a fitted effect of over 35% in size; further: potency means the concentration at half of the fitted maximal effect
How it was run: as §2

[6] = Quantitative High-Throughput drug screen in 47 multiple myeloma cell lines against the NCATS MIPE library collection: MM1S_ATCC cell viability assay (AID 1918980); further: nearly all actives have a fitted effect of over 45% in size; further: potency means the concentration at half of the fitted maximal effect
How it was run: as §2

[7] = Quantitative High-Throughput drug screen in 47 multiple myeloma cell lines against the NCATS MIPE library collection: MM1R_ATCC cell viability assay (AID 1918981); further: nearly all actives have a fitted effect of over 35% in size; further: potency means the concentration at half of the fitted maximal effect
How it was run: as §2

[8] = Quantitative High-Throughput drug screen in 47 multiple myeloma cell lines against the NCATS MIPE library collection: LP1_DSMZ cell viability assay (AID 1918982); further: nearly all actives have a fitted effect of over 35% in size; further: potency means the concentration at half of the fitted maximal effect
How it was run: as §2

[9] = Quantitative High-Throughput drug screen in 47 multiple myeloma cell lines against the NCATS MIPE library collection: KMS28PE_JCRB cell viability assay (AID 1918983); further: nearly all actives have a fitted effect of over 35% in size
How it was run: as §2

[10] = Quantitative High-Throughput drug screen in 47 multiple myeloma cell lines against the NCATS MIPE library collection: OCIMY7_PLB cell viability assay (AID 1918987); conditions: OCI-MY7 myeloma viability, CellTiter-Glo ATP, 48 h; viability (% of DMSO): at 45.8 µM (top of the series); further: nearly all actives have a fitted effect of over 65% in size; further: potency means the concentration at half of the fitted maximal effect
How it was run: as §2

[11] = Quantitative High-Throughput drug screen in 47 multiple myeloma cell lines against the NCATS MIPE library collection: OCIMY5_PLB cell viability assay (AID 1918988); further: nearly all actives have a fitted effect of over 65% in size; further: potency means the concentration at half of the fitted maximal effect
How it was run: as §2

[12] = Quantitative High-Throughput drug screen in 47 multiple myeloma cell lines against the NCATS MIPE library collection: U266_ATCC cell viability assay (AID 1919864); further: nearly all actives have a fitted effect of over 35% in size; further: potency means the concentration at half of the fitted maximal effect
How it was run: as §2

[13] = Quantitative High-Throughput drug screen in 47 multiple myeloma cell lines against the NCATS MIPE library collection: NCIH929_DSMZ cell viability assay (AID 1918978); further: nearly all actives have a fitted effect of over 35% in size; further: potency means the concentration at half of the fitted maximal effect
How it was run: as §2

[14] = Quantitative High-Throughput drug screen in 47 multiple myeloma cell lines against the NCATS MIPE library collection: OPM1_PLB cell viability assay (AID 1918989); further: nearly all actives have a fitted effect of over 40% in size; further: potency means the concentration at half of the fitted maximal effect
How it was run: as §2

[15] = Quantitative High-Throughput drug screen in 47 multiple myeloma cell lines against the NCATS MIPE library collection: L363_DSMZ cell viability assay (AID 1918984); conditions: L363 myeloma viability, CellTiter-Glo ATP luminescence, 48 h; viability (% of control): at 45.8 µM (top of the series); further: nearly all actives have a fitted effect of over 40% in size; further: potency means the concentration at half of the fitted maximal effect
How it was run: as §2

[16] = Quantitative High-Throughput drug screen in 47 multiple myeloma cell lines against the NCATS MIPE library collection: SKMM1_PLB cell viability assay (AID 1919863); conditions: SKMM1 myeloma viability, CellTiter-Glo ATP, 48 h; viability: hits give low values; further: nearly all actives have a fitted effect of over 35% in size; further: potency means the concentration at half of the fitted maximal effect
How it was run: as §2

[17] = Quantitative High-Throughput drug screen in 47 multiple myeloma cell lines against the NCATS MIPE library collection: KMS21BM_JCRB cell viability assay (AID 1918974); conditions: ATP luminescence, 48 h; viability: at 45.8 µM (top of the series); further: potency means the concentration at half of the fitted maximal effect
How it was run: as §1

[18] = Quantitative High-Throughput drug screen in 47 multiple myeloma cell lines against the NCATS MIPE library collection: KMS34_JCRB cell viability assay (AID 1918985); further: nearly all actives have a fitted effect of over 40% in size; further: potency means the concentration at half of the fitted maximal effect
How it was run: as §2

[19] = Quantitative High-Throughput drug screen in 47 multiple myeloma cell lines against the NCATS MIPE library collection: MOLP8_DSMZ cell viability assay (AID 1918977); further: nearly all actives have a fitted effect of over 45% in size; further: potency means the concentration at half of the fitted maximal effect
How it was run: as §2

Cc1ccc2c(=O)c3cccc(CC(=O)O)c3oc2c1C
Potency [1]: inactive
Potency [2]: 33.2 µM (active)
Potency [3]: 20.9 µM (active)
Potency [4]: inactive
Potency [5]: inactive
Potency [6]: 14.8 µM (active)
Potency [7]: 18.7 µM (active)
Potency [8]: inactive
Potency [9]: inactive
Potency [10]: 26.4 µM (active)
Potency [11]: 18.7 µM (active)
Potency [12]: 18.7 µM (active)

COc1cccc(OC)c1-c1cc(C(=O)NC2(C(=O)O)C3CC4CC(C3)CC2C4)nn1-c1ccnc2cc(Cl)ccc12 (stereo not drawn)
Potency [1]: inactive
Potency [2]: inactive
Potency [3]: inactive
Potency [4]: 14.8 µM (active)
Potency [13]: inactive
Potency [6]: 16.6 µM (active)
Potency [7]: inactive
Potency [8]: inactive
Potency [11]: inactive
Potency [14]: inactive

CCCCN(CCCC)CC(O)c1cc(Cl)cc2c1-c1ccc(Cl)cc1C2=Cc1ccc(Cl)cc1 (stereo not drawn)
Potency [1]: inactive
Potency [2]: 11.8 µM (active)
Potency [4]: 23.5 µM (active)
Potency [13]: 26.4 µM (active)
Potency [6]: 23.5 µM (active)
Potency [15]: inactive
Potency [10]: 26.4 µM (active)
Potency [11]: 10.5 µM (active)
Potency [14]: 18.7 µM (active)
Potency [16]: 33.2 µM (active)
Potency [12]: inactive

Nc1ncnc2c1ncn2[C@@H]1O[C@H](CO)[C@@H](O)[C@@H]1O
Potency [1]: 1.66 µM (active)
Potency [17]: 0.209 µM (active)
Potency [3]: 16.6 µM (active)
Potency [13]: 8.33 µM (active)
Potency [5]: inactive
Potency [6]: 0.743 µM (active)
Potency [7]: 20.9 µM (active)
Potency [15]: 1.05 µM (active)
Potency [18]: 18.7 µM (active)
viability (% of DMSO) [10]: 126% (active)
Potency [11]: 16.6 µM (active)
Potency [14]: 20.9 µM (active)
viability [16]: 106%
Potency [12]: 7.43 µM (active)

CC1(C)[C@H]2CC[C@]3(C)[C@@H](C(=O)C=C4[C@@H]5C[C@@](C)(C(=O)O)CC[C@]5(C)CC[C@]43C)[C@@]2(C)CC[C@@H]1O
Potency [1]: inactive
Potency [3]: inactive
Potency [4]: 3.72 µM (active)
Potency [13]: inactive
Potency [5]: inactive
Potency [6]: inactive
Potency [7]: inactive
Potency [8]: inactive
Potency [14]: inactive
Potency [16]: 11.8 µM (active)
Potency [12]: inactive

CN1CC(=O)NC1=NC(=O)Nc1cccc(Cl)c1
Potency [1]: inactive
Potency [3]: 18.7 µM (active)
Potency [4]: 20.9 µM (active)
Potency [19]: 10.5 µM (active)
Potency [13]: 16.6 µM (active)
Potency [5]: 26.4 µM (active)
Potency [6]: 26.4 µM (active)
Potency [7]: 18.7 µM (active)
Potency [8]: 14.8 µM (active)
Potency [9]: inactive
Potency [15]: 2.96 µM (active)
Potency [10]: 13.2 µM (active)
Potency [11]: 23.5 µM (active)
Potency [14]: 18.7 µM (active)
Potency [16]: 18.7 µM (active)
Potency [12]: 20.9 µM (active)

CC(C)(C)c1nc(-c2cccc(NS(=O)(=O)c3c(F)cccc3F)c2F)c(-c2ccnc(N)n2)s1
Potency [1]: 1.87 µM (active)
Potency [17]: 2.35 µM (active)
Potency [3]: inactive
Potency [19]: 5.9 µM (active)
Potency [13]: 7.43 µM (active)
Potency [5]: inactive
Potency [6]: 16.6 µM (active)
Potency [7]: 18.7 µM (active)
Potency [9]: inactive
Potency [15]: 16.6 µM (active)
Potency [10]: 0.209 µM (active)
Potency [11]: 1.32 µM (active)
Potency [14]: 18.7 µM (active)
Potency [12]: 5.9 µM (active)

CC1=C(C(=O)Nc2cc3cn[nH]c3cc2F)C(c2ccc(C(F)(F)F)cc2)CC(=O)N1 (stereo not drawn)
Potency [1]: inactive
Potency [2]: inactive
Potency [3]: inactive
Potency [13]: inactive
Potency [5]: inactive
Potency [7]: inactive
Potency [8]: inactive
Potency [18]: inactive
Potency [11]: inactive
Potency [14]: inactive

O=C(O)C1=CO[C@@H](O[C@@H]2O[C@H](CO)[C@H](O)[C@H](O)[C@H]2O)[C@@H]2C(CO)=CC[C@H]12
Potency [1]: 0.0743 µM (active)
Potency [2]: inactive
Potency [19]: inactive
Potency [5]: inactive
Potency [6]: 16.6 µM (active)
Potency [7]: inactive
Potency [8]: inactive
Potency [15]: inactive
Potency [10]: inactive
Potency [14]: inactive
viability [16]: 118%

N#CC(c1ccnc(NCCc2cccnc2)n1)c1nc2ccccc2s1 (stereo not drawn)
Potency [1]: 4.18 µM (active)
Potency [2]: 14.8 µM (active)
Potency [4]: 20.9 µM (active)
Potency [13]: 7.43 µM (active)
Potency [5]: inactive
Potency [7]: 18.7 µM (active)
Potency [8]: 18.7 µM (active)
Potency [15]: 4.69 µM (active)
Potency [18]: 14.8 µM (active)
Potency [10]: 2.96 µM (active)
Potency [11]: 13.2 µM (active)
Potency [14]: 14.8 µM (active)

NS(=O)(=O)c1cc(Cl)c(Cl)c(S(N)(=O)=O)c1
Potency [1]: inactive
Potency [3]: inactive
Potency [4]: 18.7 µM (active)
Potency [19]: inactive
Potency [13]: inactive
Potency [5]: inactive
Potency [6]: inactive
Potency [7]: inactive
Potency [8]: inactive
Potency [9]: inactive
Potency [10]: inactive
Potency [11]: inactive
Potency [14]: inactive

COc1ccc(CCC(=O)Nc2nc3ccc(Cl)cc3s2)cc1OC
Potency [1]: inactive
Potency [3]: inactive
Potency [4]: 3.72 µM (active)
Potency [19]: inactive
Potency [13]: 18.7 µM (active)
Potency [6]: 13.2 µM (active)
Potency [7]: inactive
Potency [14]: inactive
Potency [12]: 16.6 µM (active)
